Reference: PubChem BioAssay AID1159580 (chemical genetic matrix, 2015)
About 2,000 (36%) of roughly 5,500 compounds were called active. Inconclusive results (about 18%) are left out. No stated cut-off is given here; in the data, active means normalized growth mostly below about 0.91 (no sharp cut-off); inconclusive means no clear call, values can overlap the other calls; inactive means mostly above about 0.92. The list shows a part of the results.

Assay: chemical genetic growth profiling, strain panel (AID 1159580);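 further: tested at 20 µM; growth read once vehicle control cultures reached saturation at 30 °C; 1 = growth at the plate median or of vehicle wells; lower values mean less growth of the strain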
Conditions: S. cerevisiae deletion strains, growth OD
[1] = locus YHR030C, strain SLT2, hits give low values

Measured: normalized growth

CCC(=O)NCC[C@@H]1CCc2ccc3c(c21)CCO3
inactive: locus YAL021C, strain ccr4, hits give low values 1.03 | locus YAL026C, strain drs2, hits give low values 1.01 | locus YAL030W, strain snc1, hits give low values 1.01 | locus YBL061C, strain skt5, hits give low values 1.02 | locus YBR009C, strain hhf1, hits give low values 0.987 | locus YBR023C, strain chs3, hits give low values 1.02 | locus YBR171W, strain sec66, hits give low values 1 | locus YBR231C, strain swc5, hits give low values 0.993 | locus YBR279W, strain paf1, hits give low values 1.02 | locus YCL011C, strain gbp2, hits give low values 1 | locus YCL016C, strain dcc1, hits give low values 1.04 | locus YCL061C, strain MRC1, hits give low values 0.988 | locus YCL069W, strain vba3, hits give low values 1 | locus YCR088W, strain abp1, hits give low values 1.01 | locus YDL005C, strain med2, hits give low values 0.995 | locus YDL040C, strain nat1, hits give low values 1 | locus YDR001C, strain nth1, hits give low values 1 | locus YDR069C, strain doa4, hits give low values 0.982 | locus YDR137W, strain rgp1, hits give low values 1.04 | locus YDR159W, strain sac3, hits give low values 0.924 | locus YDR195W, strain ref2 1.01 | locus YDR297W, strain sur2, hits give low values 0.989 | locus YDR334W, strain swr1, hits give low values 1 | locus YDR335W, strain msn5, hits give low values 0.998 | locus YDR392W, strain spt3, hits give low values 0.988 | locus YEL003W, strain gim4, hits give low values 0.972 | locus YEL037C, strain rad23, hits give low values 1.01 | locus YEL061C, strain CIN8 (second series), hits give low values 0.991 | locus YER015W, strain faa2, hits give low values 1 | locus YER016W, strain bim1, hits give low values 1.02 | locus YER111C, strain swi4, hits give low values 1.03 | locus YER155C, strain BEM2 (second series), hits give low values 1.06 | locus YFR010W, strain ubp6, hits give low values 0.953 | locus YGL167C, strain pmr1, hits give low values 1 | locus YGL173C, strain kem1, hits give low values 0.978 | locus YGL227W, strain vid30, hits give low values 1.01 | locus YGL240W, strain doc1, hits give low values 1.01 | locus YGL253W, strain hxk2, hits give low values 0.972 | locus YHR013C, strain ard1, hits give low values 1.02 | locus YHR027C, strain rpn1, hits give low values 0.998 | [1] 0.947 | locus YHR079C, strain IRE1, hits give low values 0.953 | locus YHR142W, strain chs7, hits give low values 0.989 | locus YJL092W, strain hpr5, hits give low values 1.01 | locus YJL095W, strain BCK1 (second series), hits give low values 1.01 | locus YJL095W, strain BCK1, hits give low values 0.981 | locus YJL115W, strain asf1, hits give low values 1.02 | locus YJL129C, strain trk1, hits give low values 1 | locus YJL154C, strain vps35, hits give low values 1.01 | locus YJL164C, strain tpk1, hits give low values 0.968 | locus YJL166W, strain qcr8, hits give low values 0.98 | locus YJL187C, strain SWE1, hits give low values 1.01 | locus YJR066W, strain TOR1, hits give low values 0.936 | locus YKL160W, strain elf1, hits give low values 1.05 | locus YKR026C, strain gcn3, hits give low values 1.01 | locus YKR091W, strain srl3, hits give low values 1 | locus YLL001W, strain dnm1, hits give low values 0.952 | locus YLL026W, hits give low values 1 | locus YLL041C, strain sdh2, hits give low values 0.997 | locus YLR027C, strain aat2, hits give low values 0.999 | locus YLR113W, strain HOG1, hits give low values 0.95 | locus YLR221C, strain rsa3, hits give low values 0.953 | locus YLR258W, strain gsy2, hits give low values 1.02 | locus YLR262C, strain YPT6 (second series), hits give low values 1.01 | locus YLR320W, strain mms22, hits give low values 0.975 | locus YLR342W, strain FKS1, hits give low values 1 | locus YLR357W, strain rsc2, hits give low values 1.02 | locus YLR370C, strain arc18, hits give low values 1 | locus YLR384C, strain iki3, hits give low values 1.01 | locus YML120C, strain ndi1, hits give low values 0.963 | locus YMR058W, strain fet3, hits give low values 1.01 | locus YMR125W, strain sto1, hits give low values 1 | locus YMR129W, hits give low values 0.985 | locus YMR205C, strain PFK2, hits give low values 1 | locus YMR231W, strain pep5, hits give low values 1 | locus YNL071W, strain lat1, hits give low values 1.01 | locus YNL183C, strain NPR1, hits give low values 0.904 | locus YNL209W, strain ssb2, hits give low values 1.01 | locus YNL248C, strain rpa49, hits give low values 1.01 | locus YNL322C, strain KRE1 (second series), hits give low values 1.02 | locus YNR049C, strain mso1, hits give low values 1 | locus YOR001W, strain rrp6, hits give low values 0.929 | locus YOR070C, strain gyp1, hits give low values 1.02 | locus YOR080W, strain dia2, hits give low values 1.01 | locus YOR083W, strain WHI5, hits give low values 0.966 | locus YOR106W, strain vam3, hits give low values 1 | locus YOR231W, strain MKK1, hits give low values 0.969 | locus YOR265W, strain rbl2, hits give low values 1 | locus YOR290C, strain snf2, hits give low values 1.01 | locus YPL051W, strain arl3, hits give low values 1.06 | locus YPL078C, strain atp4, hits give low values 1.03 | locus YPL106C, strain sse1, hits give low values 1.04 | locus YPL240C, strain hsp82, hits give low values 1.01 | locus YPL256C, strain CLN2, hits give low values 0.942
active: locus YOR270C, strain vph1, hits give low values 0.771

CC(C)(C)C1=CC(=O)C=C(C(C)(C)C)C1=O
inactive: locus YAL013W, strain DEP1, hits give low values 1.03 | locus YBR229C, strain ROT2, hits give low values 1.04 | locus YDL101C, strain DUN1, hits give low values 0.997 | locus YDL134C, strain PPH21, hits give low values 1.01 | locus YDR150W, strain NUM1, hits give low values 0.979 | locus YEL061C, strain CIN8, hits give low values 1 | locus YGR078C, strain PAC10, hits give low values 1.01 | [1] 0.996 | locus YHR087W, strain rtc3, hits give low values 1 | locus YJR043C, strain POL32, hits give low values 1.02 | locus YJR075W, strain HOC1, hits give low values 1.01 | locus YLR039C, strain RIC1, hits give low values 1.03 | locus YLR058C, strain SHM2 (second series), hits give low values 1.02 | locus YLR085C, strain ARP6, hits give low values 1.05 | locus YLR262C, strain YPT6, hits give low values 1 | locus YML094W, strain GIM5, hits give low values 1.01 | locus YMR219W, strain ESC1, hits give low values 1.01 | locus YMR263W, strain SAP30, hits give low values 1.02 | locus YMR307W, strain GAS1, hits give low values 1.02 | locus YNL153C, strain GIM3, hits give low values 1.03 | locus YNL298W, strain CLA4 (second series), hits give low values 1.03 | locus YNL322C, strain KRE1, hits give low values 1 | locus YNR030W, strain Alg12, hits give low values 1.03 | locus YOL006C, strain TOP1, hits give low values 1.05 | locus YPL055C, strain LGE1, hits give low values 1.02 | locus YPL241C, strain CIN2, hits give low values 0.999 | locus YPR135W, strain CTF4, hits give low values 1.07
